# Assay results as given in PubChem BioAssay AID720641 (ICCB-Longwood Screening Facility, Harvard Medical School, 2013).
# Screen size: about 170,000 compounds; about 900 (0.53%) were called active.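 How the source made its calls: active means relative growth at most 50% at the other temperature and 20+ points below 30 °C, or under 10% at both; inactive means the rest, inconclusive results apart.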 The full list was thinned out, with actives kept by preference.
# Assay: Staphylococcus aureus RN4220 growth blockers – two temperatures, LtaS inhibitor project, primary screen (AID 720641)
# Conditions: S. aureus RN4220 growth, OD600, 20 h, 42 °C, stronger effect = lower value
Structure (SMILES),relative growth,relative growth (measured here: growth at 30 °C)
CN(C(=O)c1cccnc1Cl)C1CCS(=O)(=O)C1 (stereo not given),115% (inactive),88.3%
Cc1ccc(-c2nc3ccccn3c2Nc2c(C)cccc2C)o1,1.59% (active),1.66%
CCOC(=O)N1CCC(N2Cc3cccc(C(=O)NC4CCN(Cc5ccccc5)CC4)c3C2=O)CC1,92.7% (inactive),86.6%
Cc1cc(SCc2ccc(F)cc2)c(C)cc1Cl,105% (inactive),102%
Cc1nc(/N=C(/N)NC(=O)Cc2ccccc2)nc2ccccc12,93.2% (inactive),87.1%
CCOC(=O)c1cc2n(c1N)-c1ccccc1C2=O,85.9% (inactive),71.7%
CCOC(=O)C1=C(C)Nc2[nH]c(=O)[nH]c(=O)c2C1c1ccccc1 (stereo not given),94.1% (inactive),92.8%
O=C(c1ccco1)N1CCN(C(=O)c2cc3c(s2)CCCC3)CC1,96.3% (inactive),87.5%
CCC(CC)NCc1ccc(OC)c(C)c1OC,74.7% (inactive),81.6%
COc1ccccc1CNC(=O)CNC1CCCCC1,96.2% (inactive),90%
Cc1cc(NC(=O)c2cc3ccc4cccnc4c3[nH]2)no1,108% (inactive),92.6%
COc1ccc(C(C(=O)NC2CCCC2)N(C(=O)c2ccn[nH]2)c2ccc(F)cc2)cc1OC (stereo not given),113% (inactive),89%
CCCOc1c(Br)cc(C(=O)O)cc1OC,90.2% (inactive),101%
O=C(Nc1ccccc1)Nc1ccc(Cl)c(Cl)c1,2.14% (active),2.42%
CC1=Nc2c(ccc3cccnc23)C1(C)C,3.05% (active),2.08%
COc1ccc(-c2csc3ncnc(NCCSCc4ccco4)c23)cc1,67.1% (inactive),66.9%
O=C(NCCc1ccccc1)c1ccc(C(=O)c2ccccc2)o1,99.2% (inactive),94.2%
CCOc1ccc(C(=O)NN)cc1,77.2% (inactive),80.8%
COCCNC(=O)c1cc(-c2cccc(Cl)c2)on1,92.5% (inactive),110%
Cc1cccc(OC(=O)Nc2ccccc2)c1,102% (inactive),91.2%
O=C(Sc1nc(-c2ccccc2)c(-c2ccccc2)[nH]1)c1cccs1,84.6% (inactive),74.2%
CSCc1nnc(NC(=O)c2ccc(S(=O)(=O)N3CCCCC3C)cc2)o1 (stereo not given),0.19% (active),-0.08%
CC1=CC(=O)C=CC1=N/C(=N\S(=O)(=O)c1ccc(C)cc1)c1ccccc1,104% (inactive),57.7%

Structure (SMILES),relative growth,relative growth (measured here: growth at 30 °C)
NC(=O)N/N=C1/C=C(c2ccccc2)C(O)(c2ccccc2)C1 (stereo not given),109% (inactive),91.3%
COC(=O)c1scc2c(N3CCCCC3)cc(C(F)(F)F)nc12,90.2% (inactive),95.5%
CC(=O)Oc1cccc2c1C(=O)C=CC2=O,2.55% (active),1.59%
CC1CCCCN1S(=O)(=O)c1ccc(C(=O)Nc2nnc(-c3cccs3)o2)cc1 (stereo not given),2.04% (active),1.82%
CCn1nc(-c2cccs2)cc1C(=O)N(C)C,105% (inactive),86.8%
CC(=O)Nc1nc(C)c(Cc2ccccc2)c(=O)[nH]1,106% (inactive),86.1%
Cc1ccc2nc(Nc3ccccc3)cc(C)c2c1,75.4% (inactive),74.3%
CCOc1ccc(C(=O)N2CCC(Cc3ccccc3)CC2)cc1,122% (inactive),75.5%
CC(Sc1ncnc2ccccc12)C(=O)Nc1cccc(C(F)(F)F)c1 (stereo not given),115% (inactive),80.8%
CC(C)CC(=O)n1c(=O)oc2ccccc21,96.6% (inactive),101%
Cc1cc(C)c(NC(=O)CSC2=NN3CCCC(=O)N=C3S2)c(C)c1,95% (inactive),89%
Cc1cccn2c(=O)cc(CN3CCC(C(=O)N4CCOCC4)CC3)nc12,98.4% (inactive),88.3%
CN(C)S(=O)(=O)c1ccc(C(=O)Nc2nnc(C3CC3)o2)cc1,78.8% (inactive),59.5%
C1=CCC(/C=N/Nc2nc3ccccc3o2)CC1 (stereo not given),82% (inactive),84.9%
CCN(Cc1ccccc1)C(=O)c1cc2sccc2n1Cc1ccccc1,108% (inactive),88.4%
CS(=O)(=O)c1ccc(-c2nnc(NC(=O)c3ccc4c(c3)OCCO4)o2)cc1,84.8% (inactive),85.3%
CC(C)NC(=O)COc1ccc(-c2nn(C)c(=O)c3ccccc23)cc1,92.3% (inactive),86.8%
Nc1cc(C(F)(F)F)ccc1-n1cccn1,92.8% (inactive),95.4%
CCCNS(=O)(=O)c1ccc(N2CCCCS2(=O)=O)cc1,101% (inactive),93.7%
CSc1n[nH]c(-c2ccco2)n1,101% (inactive),107%
CCOC(=O)OC(C)OC(=O)C1N2C(=O)C(NC(=O)[C@H](N)c3ccccc3)C2SC1(C)C (stereo not given in full),-1.14% (active),-0.8%
CCOC(=O)c1cnc2c(F)cc(F)cc2c1N1CCOCC1,118% (inactive),104%
